{"source": "PubChem BioAssay (EPA / NIEHS)", "key": {"[1]": {"target": "human Norepinephrine Transporter (NET), SLC6A2 (gene 6530) (UniProt P23975)", "sequence (P23975 whole entry, looked up)": "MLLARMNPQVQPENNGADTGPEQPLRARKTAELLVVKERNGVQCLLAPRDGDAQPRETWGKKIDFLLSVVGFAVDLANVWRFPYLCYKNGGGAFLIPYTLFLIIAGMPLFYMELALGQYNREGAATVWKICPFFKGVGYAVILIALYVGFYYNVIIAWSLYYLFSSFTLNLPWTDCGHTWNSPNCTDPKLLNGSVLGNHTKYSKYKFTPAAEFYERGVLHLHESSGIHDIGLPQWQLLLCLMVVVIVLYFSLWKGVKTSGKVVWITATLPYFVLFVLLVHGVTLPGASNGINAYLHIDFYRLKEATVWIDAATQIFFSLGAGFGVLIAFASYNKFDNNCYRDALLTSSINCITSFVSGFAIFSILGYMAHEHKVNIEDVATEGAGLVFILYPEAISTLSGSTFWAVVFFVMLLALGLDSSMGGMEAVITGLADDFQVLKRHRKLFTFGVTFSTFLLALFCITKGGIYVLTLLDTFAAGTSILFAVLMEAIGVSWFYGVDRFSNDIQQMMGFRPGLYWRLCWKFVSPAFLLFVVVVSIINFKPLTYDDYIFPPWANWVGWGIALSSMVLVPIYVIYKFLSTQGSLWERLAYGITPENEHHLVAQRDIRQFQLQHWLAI", "experiment": "NVS_TR_hNET: NovaScreen (NVS) Transporter Assay for human Norepinephrine Transporter (NET) (AID 2283377)", "procedure,_shortened": "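CHO cell extracts expressing the transporter; tritiated or iodinated tracer displaced competitively; filtration plus scintillation readout at 1 h. Single-point duplicates at 25 uM, concentration series for follow-up; activity = signal drop relative to DMSO.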"}, "[2]": {"target": "Estrogen receptor (Homo sapiens) (UniProt P03372)", "sequence (P03372 whole entry, looked up)": "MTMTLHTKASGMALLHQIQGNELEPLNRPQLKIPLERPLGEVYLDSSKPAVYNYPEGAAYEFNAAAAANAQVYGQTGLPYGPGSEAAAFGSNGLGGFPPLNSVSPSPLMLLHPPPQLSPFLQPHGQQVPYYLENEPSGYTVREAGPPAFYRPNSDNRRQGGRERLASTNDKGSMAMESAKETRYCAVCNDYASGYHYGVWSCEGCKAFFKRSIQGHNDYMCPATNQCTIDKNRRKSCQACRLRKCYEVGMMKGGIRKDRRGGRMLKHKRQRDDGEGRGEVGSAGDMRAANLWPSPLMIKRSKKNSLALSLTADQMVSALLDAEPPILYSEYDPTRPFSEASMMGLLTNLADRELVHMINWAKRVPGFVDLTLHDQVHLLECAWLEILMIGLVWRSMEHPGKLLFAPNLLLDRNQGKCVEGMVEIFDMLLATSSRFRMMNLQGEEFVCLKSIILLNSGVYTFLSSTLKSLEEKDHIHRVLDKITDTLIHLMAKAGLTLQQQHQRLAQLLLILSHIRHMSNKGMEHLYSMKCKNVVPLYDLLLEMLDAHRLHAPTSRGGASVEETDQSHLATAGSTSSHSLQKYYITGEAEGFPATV", "experiment": "OT_ERa_GFPERaERE_0480: Odyssey Thera (OT) 8-hour HeLa Transcription Induction Assay for Estrogen Receptor (AID 2283381; active = hit-call score of the fitted dose curve at least 0.9, where 1 is the maximum; inactive = score below 0.9)", "procedure,_shortened": "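Fluorescence microscopy with high-content image analysis measures ERE-driven GFP induction in HeLa cells at 8 h post-dose. Increases fitted against DMSO baseline.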"}, "[3]": {"target": "Estrogen receptor (Homo sapiens) (UniProt P03372)", "experiment": "OT_ERa_GFPERaERE_0120: Odyssey Thera (OT) 2-hour HeLa Transcription Induction Assay for Estrogen Receptor (AID 2283382)", "procedure,_shortened": "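Fluorescence-microscopy images of the GFP-ERα/ERE reporter, scored by high-content image algorithms, give the readout. HeLa exposure lasted 2 h, and only signal increase over DMSO was fitted.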"}, "[4]": {"target": "Peroxisome proliferator-activated receptor gamma (Homo sapiens) (UniProt P37231)", "sequence (P37231 whole entry, looked up, the tested form may be a part)": "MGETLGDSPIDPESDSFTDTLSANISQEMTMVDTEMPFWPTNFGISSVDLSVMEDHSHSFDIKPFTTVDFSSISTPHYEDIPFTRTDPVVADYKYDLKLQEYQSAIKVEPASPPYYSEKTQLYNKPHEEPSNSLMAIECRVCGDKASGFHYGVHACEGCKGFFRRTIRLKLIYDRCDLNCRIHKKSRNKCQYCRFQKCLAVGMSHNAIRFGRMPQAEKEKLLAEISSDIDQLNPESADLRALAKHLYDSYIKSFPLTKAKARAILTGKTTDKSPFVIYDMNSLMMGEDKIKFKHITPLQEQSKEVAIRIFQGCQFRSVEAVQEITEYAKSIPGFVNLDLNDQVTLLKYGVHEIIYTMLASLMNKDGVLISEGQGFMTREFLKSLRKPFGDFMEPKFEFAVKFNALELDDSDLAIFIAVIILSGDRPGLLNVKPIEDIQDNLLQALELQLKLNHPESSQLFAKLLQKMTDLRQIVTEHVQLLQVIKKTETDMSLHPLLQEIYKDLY", "experiment": "OT_PPARg_PPARgSRC1_0480: Odyssey Thera (OT) 8-hour Protein-Complementation Assay for Peroxisome Proliferator-activated Receptor Gamma / SRC-1 Co-activator (AID 2283387)", "procedure,_shortened": "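Split-YFP (IFP1/IFP2) PPARg/SRC-1 reporter, HEK293T, 37 °C, 5% CO2; 8 h compound; formaldehyde fix + Draq5; high-content imaging, N/C ratio, ≥350 cells/image, positive direction vs DMSO.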"}, "[5]": {"target": "Peroxisome proliferator-activated receptor gamma (Homo sapiens) (UniProt P37231)", "experiment": "OT_PPARg_PPARgSRC1_1440: Odyssey Thera (OT) 24-hour Protein-Complementation Assay for Peroxisome Proliferator-activated Receptor Gamma/ SRC-1 Co-activator (AID 2283388)", "procedure,_shortened": "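HEK293T transiently transfected with PPARg/SRC-1 split-Venus YFP fusions 48 h before dosing, then treated 24 h at 37C. Fixed cells imaged; nuclear/cytoplasmic 488 nm fluorescence ratio, gain of signal versus DMSO.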"}, "[6]": {"target": "Retinoic acid receptor RXR-alpha (Homo sapiens) (UniProt P19793)", "sequence (P19793 whole entry, looked up, the tested form may be a part)": "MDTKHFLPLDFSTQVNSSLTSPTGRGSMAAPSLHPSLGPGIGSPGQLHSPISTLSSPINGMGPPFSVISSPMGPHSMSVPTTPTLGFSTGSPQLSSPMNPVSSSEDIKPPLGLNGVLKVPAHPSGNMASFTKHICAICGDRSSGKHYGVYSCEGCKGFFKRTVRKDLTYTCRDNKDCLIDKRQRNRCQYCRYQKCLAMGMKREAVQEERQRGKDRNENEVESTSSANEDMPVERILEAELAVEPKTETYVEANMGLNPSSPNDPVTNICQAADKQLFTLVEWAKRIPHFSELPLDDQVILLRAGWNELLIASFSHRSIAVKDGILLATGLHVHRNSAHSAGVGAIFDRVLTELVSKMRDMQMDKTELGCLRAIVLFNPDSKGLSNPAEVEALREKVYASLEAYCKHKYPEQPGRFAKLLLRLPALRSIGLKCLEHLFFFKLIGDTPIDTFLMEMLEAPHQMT", "experiment": "OT_NURR1_NURR1RXRa_0480: Odyssey Thera (OT) 8-hour HEK293T Protein Complementation Assay for Nurr1/retinoid X receptor (RXR) (AID 2283385)", "procedure,_shortened": "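Interaction of Nurr1 with RXRα read as reconstituted reporter fluorescence in a HEK293T fragment-complementation system, 8 h post-treatment; increase over DMSO baseline analysed.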"}, "[7]": {"target": "Retinoic acid receptor RXR-alpha (Homo sapiens) (UniProt P19793)", "experiment": "OT_NURR1_NURR1RXRa_1440: Odyssey Thera (OT) 24-hour HEK293T Protein Complementation Assay for Nurr1/retinoid X receptor (RXR) (AID 2283386)", "procedure,_shortened": "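Gain in fluorescence, fitted relative to DMSO, reflects Nurr1–RXRα association in HEK293T cells after 24 h dosing. Bait and prey are each linked to a reporter-protein fragment that reassembles on interaction.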"}, "[8]": {"experiment": "CEETOX_H295R_OHPREG: CeeTox H295R High-throughput Steroidogenesis Assay for OH-Pregnenolone (OHPREG) (AID 2283434; active = hit-call score of the fitted dose curve at least 0.9, where 1 is the maximum; inactive = score below 0.9)", "details": "actives raise or lower the signal", "procedure,_shortened": "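H295R, 10 uM forskolin pre-stim 48 h; test chemical 48 h, 0.1% DMSO final. MTBE extraction, reverse-phase C18 HPLC-ESI+ MS/MS of medium. Gain/loss vs DMSO; viability by MTT in same wells.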"}, "[9]": {"experiment": "CEETOX_H295R_OHPROG: CeeTox H295R High-throughput Steroidogenesis Assay for OH-Progesterone (OHPROG) (AID 2283435; active = hit-call score of the fitted dose curve at least 0.9, where 1 is the maximum; inactive = score below 0.9;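 for AC50: 17alpha-hydroxyprogesterone secreted into medium measured by HPLC-MS/MS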)", "details": "actives raise or lower the signal", "procedure,_shortened": "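Medium steroid levels read by LC-MS/MS after 48 h chemical treatment (0.1% DMSO) of human adrenal H295R cells that had been forskolin-primed (10 uM, 48 h). Gain or loss fitted against DMSO; MTT cytotoxicity checked per well.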"}, "[10]": {"target": "mouse Estrogen Receptor alpha (Era), Esr1 (gene 13982) (UniProt P19785)", "sequence (P19785 whole entry, looked up)": "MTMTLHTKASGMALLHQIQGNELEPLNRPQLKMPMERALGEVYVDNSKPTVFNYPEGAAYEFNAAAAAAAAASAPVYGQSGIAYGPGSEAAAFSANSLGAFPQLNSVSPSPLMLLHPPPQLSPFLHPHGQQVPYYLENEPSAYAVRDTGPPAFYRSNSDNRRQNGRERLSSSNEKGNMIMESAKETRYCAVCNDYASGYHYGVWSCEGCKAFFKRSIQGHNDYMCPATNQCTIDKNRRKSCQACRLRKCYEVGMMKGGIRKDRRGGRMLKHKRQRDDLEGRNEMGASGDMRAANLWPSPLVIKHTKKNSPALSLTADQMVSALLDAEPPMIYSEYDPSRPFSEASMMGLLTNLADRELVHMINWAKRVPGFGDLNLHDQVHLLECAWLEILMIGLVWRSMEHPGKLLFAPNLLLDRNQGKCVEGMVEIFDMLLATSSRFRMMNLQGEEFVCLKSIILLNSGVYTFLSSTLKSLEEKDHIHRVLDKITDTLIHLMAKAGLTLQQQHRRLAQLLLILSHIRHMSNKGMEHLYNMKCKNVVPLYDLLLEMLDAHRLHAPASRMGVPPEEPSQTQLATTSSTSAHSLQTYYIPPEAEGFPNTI", "experiment": "NVS_NR_mERa: NovaScreen (NVS) Nuclear Receptor Binding Assay for mouse Estrogen Receptor alpha (Era) (AID 2283378);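 note: hit means loss of bound radioligand signal relative to DMSO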", "procedure,_shortened": "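Cell-free radioligand competitive displacement binding, read by filter-based scintillation counting 18 h after dosing. Primary screen run in duplicate at 25 uM, actives retested in concentration series; loss of signal versus DMSO.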"}, "[11]": {"target": "Estrogen receptor beta (Homo sapiens) (UniProt Q92731)", "sequence (Q92731 whole entry, looked up, the tested form may be a part)": "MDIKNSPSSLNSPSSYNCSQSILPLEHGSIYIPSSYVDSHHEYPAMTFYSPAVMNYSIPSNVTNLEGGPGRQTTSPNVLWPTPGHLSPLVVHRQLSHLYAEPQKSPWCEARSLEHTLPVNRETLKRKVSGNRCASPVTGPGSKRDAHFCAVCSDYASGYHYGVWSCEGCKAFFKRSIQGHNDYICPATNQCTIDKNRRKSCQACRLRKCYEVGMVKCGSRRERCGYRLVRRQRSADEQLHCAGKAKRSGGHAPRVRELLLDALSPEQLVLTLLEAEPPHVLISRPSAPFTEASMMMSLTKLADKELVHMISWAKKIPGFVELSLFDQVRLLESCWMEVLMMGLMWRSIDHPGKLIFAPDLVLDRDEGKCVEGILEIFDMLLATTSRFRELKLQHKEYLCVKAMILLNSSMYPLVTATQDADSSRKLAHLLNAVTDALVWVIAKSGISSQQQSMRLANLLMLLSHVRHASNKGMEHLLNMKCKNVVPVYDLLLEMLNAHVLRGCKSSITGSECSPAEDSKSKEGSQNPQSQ", "experiment": "OT_ER_ERbERb_1440: Odyssey Thera (OT) 24-hour HEK293T Protein-Complementation Assay for Estrogen Receptor-beta/-beta Homodimer (AID 2283380)", "procedure,_shortened": "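HEK293T cells stably expressing ER beta LBD (aa 310-547) homodimer fragment-complementation reporter, dosed 24 h. Cells formaldehyde-fixed, Draq5-stained; gain in nuclear (agonist) or nuclear plus cytoplasmic (antagonist) fluorescence versus DMSO read by laser scanning cytometry.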"}, "[12]": {"target": "rat Serotonin Transporter (SERT), Slc6a4 (gene 25553) (UniProt P31652)", "sequence (P31652 whole entry, looked up)": "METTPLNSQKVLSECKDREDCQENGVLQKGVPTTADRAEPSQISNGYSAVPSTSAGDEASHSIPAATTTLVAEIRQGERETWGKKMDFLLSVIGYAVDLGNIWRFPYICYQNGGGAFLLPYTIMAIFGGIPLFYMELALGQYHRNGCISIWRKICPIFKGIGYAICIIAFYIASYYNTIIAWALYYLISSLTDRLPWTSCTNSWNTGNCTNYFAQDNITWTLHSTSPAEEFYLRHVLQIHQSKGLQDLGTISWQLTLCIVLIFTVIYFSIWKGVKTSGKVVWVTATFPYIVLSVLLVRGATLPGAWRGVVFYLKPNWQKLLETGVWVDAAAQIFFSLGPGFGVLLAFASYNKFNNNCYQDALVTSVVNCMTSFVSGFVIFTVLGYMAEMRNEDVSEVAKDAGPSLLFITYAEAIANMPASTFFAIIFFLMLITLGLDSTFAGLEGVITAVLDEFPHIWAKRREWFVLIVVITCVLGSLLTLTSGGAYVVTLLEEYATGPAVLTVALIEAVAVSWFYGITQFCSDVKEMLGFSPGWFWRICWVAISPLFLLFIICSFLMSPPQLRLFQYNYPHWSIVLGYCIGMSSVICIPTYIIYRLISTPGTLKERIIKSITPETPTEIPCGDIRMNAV", "experiment": "NVS_TR_rSERT: NovaScreen (NVS) Transporter Assay for rat Serotonin Transporter (SERT) (AID 2283375)", "procedure,_shortened": "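Rat forebrain membranes; radioligand displacement at SERT read by filter-based scintillation counting, 1 h after dosing. Screened in duplicate at 25 uM, actives then run in concentration series; loss of signal versus DMSO baseline.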"}, "[13]": {"target": "Bile acid receptor (Homo sapiens) (UniProt Q96RI1)", "sequence (Q96RI1 whole entry, looked up, the tested form may be a part)": "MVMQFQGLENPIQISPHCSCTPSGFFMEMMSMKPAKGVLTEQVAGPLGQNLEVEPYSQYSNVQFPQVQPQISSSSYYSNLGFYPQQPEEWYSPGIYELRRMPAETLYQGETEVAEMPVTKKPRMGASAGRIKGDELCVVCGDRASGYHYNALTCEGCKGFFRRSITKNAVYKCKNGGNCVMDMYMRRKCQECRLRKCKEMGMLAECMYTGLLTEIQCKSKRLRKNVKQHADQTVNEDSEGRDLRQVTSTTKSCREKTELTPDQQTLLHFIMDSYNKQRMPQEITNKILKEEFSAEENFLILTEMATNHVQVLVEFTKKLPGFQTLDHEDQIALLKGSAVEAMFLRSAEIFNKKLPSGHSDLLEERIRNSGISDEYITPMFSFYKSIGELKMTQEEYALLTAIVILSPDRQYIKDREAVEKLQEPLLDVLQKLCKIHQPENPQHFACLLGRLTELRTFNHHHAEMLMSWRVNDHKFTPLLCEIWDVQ", "experiment": "OT_FXR_FXRSRC1_0480: Odyssey Thera (OT) 8-hour HEK293T Protein-Complementation Assay for Farnesoid X receptor/SRC-1 Co-activator (AID 2283383)", "procedure,_shortened": "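Binding of FXR to coactivator SRC-1 was read as fluorescence from a reconstituted split reporter in HEK293T cells, 8 h after chemical addition. Only increases in signal versus DMSO were fit.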"}, "[14]": {"target": "Bile acid receptor (Homo sapiens) (UniProt Q96RI1)", "experiment": "OT_FXR_FXRSRC1_1440: Odyssey Thera (OT) 24-hour HEK293T Protein-Complementation Assay for Farnesoid X receptor/SRC-1 Co-activator (AID 2283384)", "procedure,_shortened": "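Protein-fragment complementation: FXR and SRC-1 fused to reporter fragments that reassemble on interaction, read by fluorescence intensity. Human HEK293T cells measured 24 h post-dose; positive-direction fit versus DMSO.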"}}, "note": "Values joined by “and” are separate entries in the source; they are usually repeats but may differ in a detail not shown here. Equal entries are not always repeated. Results filed as inconclusive are left out. Where a structure was tested more than once in an assay, its records may differ in their call. Active and inactive are the calls of the source. Rule for the calls, unless noted: active = hit-call score of the fitted dose curve at least 0.9, where 1 is the maximum; inconclusive = response in the unintended direction; inactive = score below 0.9."}
{"smiles": "CC(C)(OO)c1ccccc1", "values": [{"measurement": "outcome", "setting": "[1]", "value": "inactive"}, {"measurement": "AC50", "setting": "[2]", "value": "35.3 µM (active)"}, {"measurement": "outcome", "setting": "[3]", "value": "inactive"}, {"measurement": "outcome", "setting": "[4]", "value": "inactive"}, {"measurement": "outcome", "setting": "[5]", "value": "inactive"}]}
{"smiles": "COc1cc(-c2ccc(N)c(OC)c2)ccc1N", "values": [{"measurement": "AC50", "setting": "[1]", "value": "10.3 µM (active) and 7.7 µM (active)"}, {"measurement": "outcome", "setting": "[6]", "value": "inactive"}, {"measurement": "AC50", "setting": "[7]", "value": "67.1 µM (active) and 41.3 µM (active) and 50 µM (active)"}, {"measurement": "outcome", "setting": "[7]", "value": "inactive"}, {"measurement": "outcome", "setting": "[4]", "value": "inactive"}, {"measurement": "outcome", "setting": "[5]", "value": "inactive"}, {"measurement": "AC50", "setting": "[8]", "value": "82.6 µM (active)"}, {"measurement": "outcome", "setting": "[8]", "value": "inactive"}, {"measurement": "AC50", "setting": "[9]", "value": "1.9 µM (active)"}, {"measurement": "outcome", "setting": "[9]", "value": "inactive"}]}
{"smiles": "CC(C)(c1ccccc1)c1ccc(O)c(C(C)(C)c2ccccc2)c1", "values": [{"measurement": "outcome", "setting": "[1]", "value": "inactive"}, {"measurement": "outcome", "setting": "[10]", "value": "inactive"}, {"measurement": "outcome", "setting": "[11]", "value": "inactive"}, {"measurement": "outcome", "setting": "[2]", "value": "inactive"}, {"measurement": "outcome", "setting": "[3]", "value": "inactive"}, {"measurement": "outcome", "setting": "[4]", "value": "inactive"}, {"measurement": "outcome", "setting": "[5]", "value": "inactive"}]}
{"smiles": "CCN1CCC2(CC1)COc1cc3c(cc12)N(C(=O)c1ccc(-c2ccc(-c4nnc(C)o4)cc2C)cc1)CC3", "values": [{"measurement": "AC50", "setting": "[12]", "value": "7.6 µM (active)"}, {"measurement": "AC50", "setting": "[1]", "value": "10.1 µM (active)"}, {"measurement": "AC50", "setting": "[10]", "value": "0.174 µM (active)"}, {"measurement": "outcome", "setting": "[11]", "value": "inactive"}, {"measurement": "outcome", "setting": "[2]", "value": "inactive"}, {"measurement": "outcome", "setting": "[3]", "value": "inactive"}, {"measurement": "outcome", "setting": "[4]", "value": "inactive"}, {"measurement": "outcome", "setting": "[5]", "value": "inactive"}]}
{"smiles": "Nc1ccc(Cl)cc1C(=O)c1ccccc1", "values": [{"measurement": "AC50", "setting": "[1]", "value": "12 µM (active)"}]}
{"smiles": "O=C1C2(Cl)C3(Cl)C4(Cl)C(Cl)(Cl)C5(Cl)C3(Cl)C1(Cl)C5(Cl)C24Cl", "note": "(stereo not drawn)", "values": [{"measurement": "AC50", "setting": "[1]", "value": "1.57 µM (active) and 1.82 µM (active) and 869 nM (active)"}, {"measurement": "AC50", "setting": "[13]", "value": "10.7 µM (active)"}, {"measurement": "AC50", "setting": "[14]", "value": "10.8 µM (active)"}, {"measurement": "outcome", "setting": "[4]", "value": "inactive"}, {"measurement": "outcome", "setting": "[5]", "value": "inactive"}]}
{"smiles": "COP(=S)(OC)Oc1ccc(Sc2ccc(OP(=S)(OC)OC)cc2)cc1", "values": [{"measurement": "AC50", "setting": "[1]", "value": "1.39 µM (active)"}, {"measurement": "AC50", "setting": "[11]", "value": "33.8 µM (active)"}, {"measurement": "outcome", "setting": "[2]", "value": "inactive"}, {"measurement": "outcome", "setting": "[3]", "value": "inactive"}, {"measurement": "outcome", "setting": "[6]", "value": "inactive"}, {"measurement": "outcome", "setting": "[4]", "value": "inactive"}, {"measurement": "outcome", "setting": "[5]", "value": "inactive"}]}
